Bioassay records (PubChem BioAssay)
This is a sample that favours compounds with a hit; in the whole collection about 4.7% have one here.
ADAM10 inh: inhibits human ADAM10. AID 720582. O14672. recombinant ADAM10, EDANS/DABCYL FRET peptide cleavage, 3 h. 370,000 tested, 0.62% active. inhibition, % at 7 µM;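 active = inhibition above a per-campaign cutoff equal to the mean of compounds falling between control-based bounds plus 3 SD, cut at about 20% in these data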;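 also: 0% = DMSO wells while the 100% control is not disclosed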
rCAG binder: binds r(CAG) RNA repeats; r(CAG) RNA repeat, TO-PRO-1 dye displacement fluorescence; inhibition, % at 3 µM; 370,000 tested, 1.3% active;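 active = inhibition above the plate cutoff, the mean of all test compounds on that plate plus 3 SD, cut at about 35% in these data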;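 also: 0% = DMSO alone and 100% = 100 µM mitoxantrone as full dye displacement; higher means more dye released from RNA so lower well fluorescence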
ADAM17 inh: inhibits human ADAM17; P78536; 370,000 tested, 0.83% active; inhibition, % at 6.95 µM; recombinant ADAM17, EDANS/DABCYL FRET peptide cleavage;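 active = inhibition above the mean of compounds lying between control limits plus 3 SD, set per campaign, cut at about 8.5% in these data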;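 also: 0% = DMSO-only wells as the low control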
MPTP inh: permeability transition pore inhibition; isolated mouse mitochondria, Ca2+ swelling absorbance, 30 min; inhibition, % at 10 µM; 360,000 tested, 1.4% active; AID 602449;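 active = inhibition of 50% or more, scaled per plate between neutral and stimulator controls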;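 also: 0% = DMSO wells given calcium and 100% = 1 mM EGTA wells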
KLK7 zymogen act: activates the human kallikrein-7 zymogen | P49862 | purified proKLK7, EDANS-DABCYL substrate fluorescence; 100% is mature enzyme control, 0% vehicle | activation, % at 7 µM | 370,000 tested, 0.9% active;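 active = activation above the mean of all tested compounds plus 3 SD, computed per campaign excluding outliers beyond control limits, cut at about 13% in these data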
Pemphigus Ab inh: human desmoglein-3 autoantibody binding inhibition; binding (percent of control), % at 10 µM; 310,000 tested, 0.48% active; DSG3-coupled beads, scFv-anti-DSG3-GFP binding, flow cytometry; stronger effect = lower value; AID 588358; P32926;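 active = binding more than 3 SD below its plate's average and above zero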;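 also: hits lower antibody fragment binding to DSG3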
Target sequence (P32926 whole entry, looked up, the tested form may be a part): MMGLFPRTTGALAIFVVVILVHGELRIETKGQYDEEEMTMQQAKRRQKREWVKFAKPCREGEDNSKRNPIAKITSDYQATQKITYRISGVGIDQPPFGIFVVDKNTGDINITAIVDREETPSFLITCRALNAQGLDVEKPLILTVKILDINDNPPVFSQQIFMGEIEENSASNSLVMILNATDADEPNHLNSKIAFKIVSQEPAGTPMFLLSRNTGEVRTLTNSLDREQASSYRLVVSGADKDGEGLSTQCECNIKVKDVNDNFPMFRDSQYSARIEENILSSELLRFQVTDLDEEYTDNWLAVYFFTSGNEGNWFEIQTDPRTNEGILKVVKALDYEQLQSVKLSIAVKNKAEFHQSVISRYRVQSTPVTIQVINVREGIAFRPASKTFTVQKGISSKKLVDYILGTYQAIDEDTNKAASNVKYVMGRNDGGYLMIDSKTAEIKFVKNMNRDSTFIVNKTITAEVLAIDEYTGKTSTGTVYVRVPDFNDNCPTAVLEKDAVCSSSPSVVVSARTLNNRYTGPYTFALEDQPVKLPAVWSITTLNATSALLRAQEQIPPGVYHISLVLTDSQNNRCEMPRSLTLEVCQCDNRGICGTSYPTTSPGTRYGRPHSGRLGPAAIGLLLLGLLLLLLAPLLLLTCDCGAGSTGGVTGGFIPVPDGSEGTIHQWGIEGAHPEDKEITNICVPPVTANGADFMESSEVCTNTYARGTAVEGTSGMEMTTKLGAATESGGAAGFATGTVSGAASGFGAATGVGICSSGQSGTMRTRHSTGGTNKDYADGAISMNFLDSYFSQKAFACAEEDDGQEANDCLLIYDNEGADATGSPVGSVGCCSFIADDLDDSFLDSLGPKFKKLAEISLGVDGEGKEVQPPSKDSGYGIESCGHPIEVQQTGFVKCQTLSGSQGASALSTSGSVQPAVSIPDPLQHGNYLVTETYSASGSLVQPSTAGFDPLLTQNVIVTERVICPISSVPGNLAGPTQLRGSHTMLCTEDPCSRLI
rCAG binder conf: r(CAG) RNA repeat binding, confirmation; shares compounds with rCAG binder; TO-PRO-1 dye displacement fluorescence; inhibition, % at 3 µM; 4,300 tested, 70% active; AID 652065;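 active = inhibition above a per-plate cutoff, the mean inhibition of sample wells plus 3 SD, cut at about 35% in these data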;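 also: loss of TO-PRO-1 fluorescence as compound displaces dye from 1x1 AA loop RNA; 0% = DMSO only wells and 100% = 100 µM mitoxantrone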
DNA CAG counter: disrupts DNA CAG TO-PRO-1 complex, flagging rCAG hits; shares compounds with rCAG binder; 4,300 tested, 94% active; AID 652068; d(CAG) DNA oligo TO-PRO-1 dye displacement, fluorescence; inhibition, % at 3 µM;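 active = inhibition above its plate's cutoff, the mean test-well inhibition plus 3 SD, cut at about 4.8% in these data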;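 also: 0% = DNA dye mix with DMSO and 100% = 100 µM mitoxantrone; hits displace the dye from DNA and so lower well fluorescence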
Active calls of the source: *.

O=C(COC(=O)c1ccccc1)Nc1ncc([N+](=O)[O-])s1 was read as ADAM10 inh -17.3, rCAG binder 59.8*, ADAM17 inh -4.8, MPTP inh 0.5, KLK7 zymogen act 0.1, Pemphigus Ab inh 86.5, rCAG binder conf 70.1* and DNA CAG counter 37.0*.
Screening COC(=O)c1c(C)cc(O)cc1O returned ADAM10 inh -12.8, rCAG binder 0.3, ADAM17 inh -3.0, MPTP inh -3.1, KLK7 zymogen act 0.6 and Pemphigus Ab inh 98.9.
Screening COc1ccc(-c2nnc(SCC(=O)Nc3ccc(Oc4ccccc4)cc3)n2Cc2ccco2)cc1 returned ADAM10 inh 5.7, rCAG binder 7.2, ADAM17 inh 0.7 and KLK7 zymogen act 0.0.
`COc1cc(/C=C/C(=O)O)cc(S(=O)(=O)Nc2cc(C(F)(F)F)ccc2N2CCOCC2)c1OC` gave ADAM10 inh -7.6, rCAG binder 41.0*, ADAM17 inh -4.7, MPTP inh -0.7, KLK7 zymogen act 0.2, Pemphigus Ab inh 94.5, rCAG binder conf 33.2 and DNA CAG counter 5.8*.
CCOc1ccc(S(=O)(=O)Nc2ccccc2C(=O)N/N=C/c2c(OC)ccc3ccccc23)cc1 was read as ADAM10 inh 3.6, rCAG binder 61.5*, ADAM17 inh 4.1, MPTP inh 12.8, KLK7 zymogen act -1.3, Pemphigus Ab inh 127.8, rCAG binder conf 41.7* and DNA CAG counter 18.7*.
`CCc1ccccc1NC(=S)N(Cc1ccc(C(=O)O)cc1)Cc1ccc(OC)c(OC)c1` gave ADAM10 inh -1.0, rCAG binder 9.2, ADAM17 inh 0.2, MPTP inh -0.8, KLK7 zymogen act -0.4 and Pemphigus Ab inh 99.2.
COc1cc(C2=CN(Cc3ccccc3)CCC2=O)cc(OC)c1OC was read as ADAM10 inh 0.4, rCAG binder -7.4, ADAM17 inh -5.4, MPTP inh -2.5, KLK7 zymogen act -0.7 and Pemphigus Ab inh 98.5.
`Cc1ccc(F)cc1NC(=O)c1ccc(NS(=O)(=O)c2ccc(Br)s2)cc1` gave ADAM10 inh -0.2, rCAG binder 41.1*, ADAM17 inh -2.0, MPTP inh -4.5, KLK7 zymogen act -0.3, Pemphigus Ab inh 91.3, rCAG binder conf 38.2* and DNA CAG counter 11.3*.
Screening CN(C)CCCN1CC(=O)N2CCc3ccc(Br)cc3C2CC1=O (centres undefined) returned ADAM10 inh 0.3, rCAG binder 0.6, ADAM17 inh -2.2 and KLK7 zymogen act -0.1.
For CN=c1scc(-c2ccccc2F)n1/N=C/c1ccc(O)c(O)c1O the results were ADAM10 inh 5.0, rCAG binder 40.9*, ADAM17 inh 2.3, MPTP inh 17.0, KLK7 zymogen act 0.1, Pemphigus Ab inh 89.0, rCAG binder conf 56.2* and DNA CAG counter 25.4*.
Screening N/C(=N/OC(=O)c1ccccc1Cl)c1ncc([N+](=O)[O-])s1 returned ADAM10 inh 1.5, rCAG binder 1.2, ADAM17 inh 1.5, MPTP inh -0.2, KLK7 zymogen act 0.4 and Pemphigus Ab inh 98.3.
NNC(=O)c1cc2ccccc2cc1NS(=O)(=O)c1ccccc1 was read as ADAM10 inh 4.1, rCAG binder 53.9*, ADAM17 inh 1.3, MPTP inh 1.1, KLK7 zymogen act -4.2, Pemphigus Ab inh 99.4, rCAG binder conf 13.6 and DNA CAG counter 5.0*.
COc1cc(/C=C/C(=O)O)cc(S(=O)(=O)Nc2cc(Cl)c(Cl)cc2Cl)c1OC was read as ADAM10 inh 2.6, rCAG binder 64.8*, ADAM17 inh -1.3, MPTP inh -0.3, KLK7 zymogen act -0.4, Pemphigus Ab inh 104.3, rCAG binder conf 36.6* and DNA CAG counter 7.4*.
`COCCCNC(=O)c1cc2cc(Br)ccc2oc1=O` gave ADAM10 inh -0.5, rCAG binder -0.4, ADAM17 inh -5.0, MPTP inh -2.0, KLK7 zymogen act 0.0 and Pemphigus Ab inh 105.2.
Nc1scc2c(C(=O)N/N=C/c3ccc(Cl)cc3)nn(-c3ccccc3)c(=O)c12 was read as ADAM10 inh -0.8, rCAG binder 40.5*, ADAM17 inh -2.7, MPTP inh 2.8, KLK7 zymogen act 0.2, Pemphigus Ab inh 97.2, rCAG binder conf 25.4 and DNA CAG counter 15.6*.
Screening CCn1nc(NS(=O)(=O)c2ccc([N+](=O)[O-])cc2)c2cc3cccc(C)c3nc21 returned ADAM10 inh 4.8, rCAG binder 85.2*, ADAM17 inh -1.6, MPTP inh 17.5, KLK7 zymogen act -0.1, Pemphigus Ab inh 100.1, rCAG binder conf 69.4* and DNA CAG counter 30.7*.
For COC(=O)c1c(NS(C)(=O)=O)sc2c1CCCC2 the results were ADAM10 inh -5.0, rCAG binder 4.8, ADAM17 inh -5.3, MPTP inh 2.5, KLK7 zymogen act -0.1 and Pemphigus Ab inh 96.5.
Screening Cc1ccc(S(=O)(=O)N2[C@@H](c3ccc(C#N)cc3)C(C(=O)O)=C[C@H]2CC2CCCC2)cc1 returned ADAM10 inh -2.0, rCAG binder 68.8*, ADAM17 inh 0.3, MPTP inh 0.4, KLK7 zymogen act -0.1, Pemphigus Ab inh 95.1, rCAG binder conf 59.1* and DNA CAG counter 24.8*.
Screening Cc1nc2ccccn2c(=O)c1NC(=O)c1ccco1 returned ADAM10 inh -24.3, rCAG binder -0.2, ADAM17 inh -5.0, MPTP inh 2.1, KLK7 zymogen act -0.7 and Pemphigus Ab inh 98.2.
Screening CCOc1ccc(N2CC(C(=O)Nc3ccc(S(=O)(=O)Nc4nccs4)cc3)CC2=O)cc1 (centres undefined) returned ADAM10 inh -2.2, rCAG binder 48.6*, ADAM17 inh 2.5, MPTP inh -1.1, KLK7 zymogen act -0.1, Pemphigus Ab inh 115.7, rCAG binder conf 34.4 and DNA CAG counter 11.6*.
`Cc1cnc(CNC(=O)c2csc([C@@H]3C[C@H](O)[C@@H](CO)O3)n2)cn1` gave ADAM10 inh -9.4, rCAG binder 0.7, ADAM17 inh 0.3, MPTP inh -1.1 and KLK7 zymogen act 0.0.
`CC(=O)C1=C(O)C(=Cc2ccccc2)OC1=O` gave ADAM10 inh -29.9, rCAG binder 36.0*, ADAM17 inh -5.7, MPTP inh -0.6, KLK7 zymogen act 0.6, Pemphigus Ab inh 105.7, rCAG binder conf 18.7 and DNA CAG counter 6.6*.
Screening C=CCOc1ccc(C(c2c(C(=O)O)[nH]c3ccccc23)c2c(C(=O)O)[nH]c3ccccc23)cc1 returned ADAM10 inh 0.9, rCAG binder 92.2*, ADAM17 inh -3.5, MPTP inh 0.1, KLK7 zymogen act -0.1, Pemphigus Ab inh 105.5, rCAG binder conf 82.2* and DNA CAG counter 51.0*.
